Out of some 1,100 compounds screened, about 760 (69%) were called active. How the calls were made is not given here. The set was probably picked from earlier hits. This is one part of the list.
Assay: M. tuberculosis growth inhibition, HTS (AID 1259417);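 further: bacteria grown with compound for 5 days at 37 °C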
Settings: stronger effect = higher value, concentration not given here
[1] = M. tuberculosis DsRed fluorescence growth inhibition
[2] = M. tuberculosis growth inhibition

SMILES | inhibition [1] | inhibition [2] [%]
CC(=O)Nc1nc2ccccc2n1CCOc1ccccc1 | 93% (active) | 92.9
Oc1ccc(-c2nc3cc4ccccc4cc3nc2-c2ccccc2)cc1 | 19.6% (active) | 37.8
CCOC(=O)CNC(=O)CSc1nc(-c2cccc(C)c2)ns1 | 56.7% (active) | 71.3
CC1=Nc2c(ccc3cccnc23)C1(C)C | 8.5% (active) | 35.9
CCOC(=O)c1sc(NC(=O)NC2CCCCC2)cc1C | 100% (active) | 96.2
CCOc1cc2c3c(c1)C1(C(=O)N3C(C)(C)C=C2C)C(C#N)=C(N)Oc2cc(O)ccc21 (configuration not stated) | 10.6% (inactive) | -4.41
CCOc1cccc(C(=O)Nc2sc3c(c2C(N)=O)CCC3)c1 | -0.558% (inactive) | -34.5
CCCCOc1ccc(C(=O)Nc2nnc(-c3ccncc3)o2)cc1 | 18.1% (active) | 42.4
CCc1ccc(-c2ccc(SCC(N)=O)nn2)cc1 | 20% (active) | 41
CC12CCC(C(=O)Nc3ccc(OC(F)(F)F)cc3)(CC1=O)C2(C)C (configuration not stated) | 94.8% (active) | 81.6
CC1CC(C)CN(C(=O)Nc2ccc(Cl)c(Cl)c2)C1 (configuration not stated) | 9.98% (inactive) | 2.73
COC(=O)COc1ccc(-c2ccc(F)cc2)cc1C=O | 39.2% (active) | 85.5
Cc1scc(C(=O)NCc2ccco2)c1-c1ccccc1 | 2.71% (inactive) | 6.55
COC(=O)C(C)Oc1ccc(-c2nccc(-c3cccs3)n2)cc1 (configuration not stated) | 43.6% (active) | 69.4
Cc1ccc(-c2csc(NC(=O)C[n+]3cc(-c4ccc(C)cc4)n4c3CCC4)n2)cc1 | 13.7% (inactive) | 7.92
COC(=O)c1sccc1NC(=O)c1c(F)c(F)c(F)c(F)c1F | 99.1% (active) | 97.7
COc1ccc(Cl)cc1NC(=O)CC12CC3CC(CC(C3)C1)C2 | 10.7% (inactive) | 2.06
COc1ccccc1-c1nnc(NC(=O)c2sc3ccccc3c2Cl)o1 | -1.61% (inactive) | -16
Cc1ccc(OCCN2CCN(c3nc(NCc4ccccc4)c4ccccc4n3)CC2)cc1 | -1.14% (inactive) | -0.136
CCc1c(C)sc(NC(=O)c2ccc(Br)cc2)c1C(N)=O | 4.19% (inactive) | 7.97
O=C(CCOc1ccccc1)Nc1nnc(-c2cc(Cl)ccc2Cl)o1 | 1.59% (inactive) | -1.65
O=C(Nc1nnc(C2=COCCO2)o1)c1ccc(F)cc1 | 17.6% (inactive) | 29.2

SMILES | inhibition [1] | inhibition [2] [%]
COC(=O)COc1ccc(NC(=O)c2ccc(-c3ccccc3)cc2)cc1 | 99.4% (active) | 100
Cn1c(COc2cccc3ccccc23)nnc1SCC(=O)OC1CCCCC1 | 76.6% (active) | 92.4
Cc1cc(Nc2cccc(Cl)c2)nc(NCc2ccccc2)n1 | 96.8% (active) | 90.6
Cc1ccc(C)c(-c2nnc(NC(=O)C(C)(C)C)o2)c1 | 84.1% (active) | 83.8
Cc1ccc(NC(=O)CSc2ccc(-c3ccccn3)nn2)cc1 | 89% (active) | 97.4
CS(=O)(=O)Nc1cccc(C2=NN(c3nc(-c4ccccc4)c4cc(Cl)ccc4n3)C(c3ccco3)C2)c1 (configuration not stated) | 7.39% (inactive) | -23.7
Cc1ccc(CSCC(=O)Nc2ccc(Cl)c(Cl)c2)cc1 | 2.65% (inactive) | 11.4
COc1cccc(C(=O)Nc2sc3c(c2C(N)=O)CCCCCC3)c1 | -2.93% (inactive) | -15.5
COc1cc(NC(=O)C(Cl)Cl)c(OC)cc1Cl | 7.63% (inactive) | 4.68
CCOC(=O)CCc1c(C)c(C#N)c2[nH]c3ccccc3n2c1=O | 98.3% (active) | 96.2
O=C(CC12CC3CC(CC(C3)C1)C2)Nc1cccc(C(F)(F)F)c1 | 97.7% (active) | 85.6
COC(=O)c1ccc(NC(=O)CSc2nc(-c3cccc(C)c3)ns2)cc1 | 15.3% (active) | 38.3
COC(=O)CSc1cc(SCC(=O)OC)c(C#N)c(SCC(=O)OC)c1 | 28.8% (inactive) | 23.9
CSc1ccc(C(=O)C2CCCN(Cc3cc4ccccc4[nH]3)C2)cc1 (configuration not stated) | 4.22% (inactive) | -24.7
O=C(Nc1nnc(-c2ccc(Br)cc2)o1)c1ccccc1F | 80.9% (active) | 94.2
O=C1c2cccc3cccc(c23)C(=O)N1CC1CCN(CC(O)COc2ccc3ccccc3c2)CC1 (configuration not stated) | 37.2% (active) | 31.4
O=C(CCSc1ccccc1)Nc1nnc(-c2ccc3c(c2)CCCC3)o1 | 20.9% (inactive) | 26.4
Cc1ccc(NC(=O)C(C)NS(=O)(=O)c2ccc(Cl)cc2)cc1Cl (configuration not stated) | 2.64% (inactive) | -8.36
CN(C)c1ccc(CNC23CC4CC(CC(C4)C2)C3)cc1 | 98.9% (active) | 95.5
CCOC(=O)COc1ccc2cc(-c3nc4ccccc4s3)c(=O)oc2c1 | 88.6% (active) | 86.2
CC1CCN(c2ccc(NC(=O)c3ccc([N+](=O)[O-])o3)cc2)CC1 | 98.8% (active) | 98.7
CCN(CC)C(=S)NC(=O)c1ccc(Cl)cc1 | 0.912% (inactive) | 0.451

SMILES | inhibition [1] | inhibition [2] [%]
c1ccc(-c2nc(NCCCn3ccnc3)c3oc4ccccc4c3n2)cc1 | 98.9% (active) | 99.5
CC(C)(C)c1ccc(C(=O)Nc2nnc(-c3ccncc3)o2)cc1 | 64.6% (active) | 77.1
CC(C)(C)c1ccc(C(=O)Nc2nnc(-c3ccco3)o2)cc1 | 88.2% (active) | 89.7
Cc1cccc(Nc2nc(N)nc(CN3CCN(c4cccc(Cl)c4)CC3)n2)c1 | 33.7% (active) | 47.4
O=C(Nc1nc(SCc2ccc(F)cc2)ns1)c1cc(F)c(F)cc1Cl | 7.63% (inactive) | 5.06
CCCCC(=O)Nc1nnc(-c2ccc(Br)cc2)o1 | 5.72% (inactive) | 15.5
Cc1ccc(-c2csc3ncn(C(C)C(=O)OC4CCCCC4)c(=O)c23)cc1C (configuration not stated) | -0.545% (inactive) | -11
O=c1c2ccccc2nc(C=Cc2ccc([N+](=O)[O-])o2)n1-c1cccc(O)c1 | 6.18% (inactive) | -1.52
Cc1ccc(NC(=O)COc2ccc(-n3ccnc3)cc2)cc1Cl | -9.16% (inactive) | -12.4
COc1ccccc1-c1c(C)oc2cc(OCC(=O)OCc3ccccc3)ccc2c1=O | 28.7% (active) | 62.9
Cc1ccc(C(=O)NCCSC(C)(C)C)cc1[N+](=O)[O-] | -1.92% (inactive) | -26.5
CCOC(=O)c1c(-c2ccc(C)o2)csc1NC(=S)NC(=O)N(C)C | 2.65% (inactive) | -1.32
COc1ccc(OCC(=O)Nc2ccc(I)cc2C)cc1 | 22% (active) | 56.8
CCc1c(C)sc(NC(=O)c2c(F)c(F)c(F)c(F)c2F)c1C(=O)OC(C)C | 98.2% (active) | 95.8
COc1ccc(C(=O)C(CN2CCCCC2)c2ccccc2)cc1 (configuration not stated) | 31.4% (active) | 66.8
CCN(CC)S(=O)(=O)c1ccc(Cl)c(C(=O)Oc2cccc3cccnc23)c1 | 100% (active) | 99.3
CC(C)(C)C(=O)NC(=S)NNC(=O)C(c1ccccc1)c1ccccc1 | 44.9% (active) | 30.8
COC(=O)C(C)Oc1ccc2c(=O)c(-c3ccc(Br)cc3)c(C)oc2c1 (configuration not stated) | 32.6% (active) | 92.3
C=CCc1cc(C)ccc1OCCCn1ccnc1 | 92.4% (active) | 97.1
O=C(Nc1nnc(-c2ccccc2)o1)c1nc2ccccc2s1 | 94.3% (active) | 94.8
O=C(NCc1cccs1)c1cc2n(n1)C(C(F)(F)F)CC(c1ccc3c(c1)OCO3)N2 (configuration not stated) | 2.08% (inactive) | -5.24
Cc1nc(SCc2csc(C)n2)c2c3c(sc2n1)CCCC3 | 13.5% (inactive) | -7.63

SMILES | inhibition [1] | inhibition [2] [%]
CCn1c2ccccc2c2cc(CN3CCC(N4CCN(c5ccccc5)CC4)CC3)ccc21 | -3.76% (inactive) | -28
O=C(Nc1nnc(-c2ccc3c(c2)CCCC3)o1)c1ccccc1F | 49% (active) | 79.6
CSc1ncc(C(=O)Nc2cccc(C(F)(F)F)c2)cn1 | 12.9% (inactive) | 15.6
CC(NCC(O)COc1ccccc1C(C)(C)C)c1ccccc1 (configuration not stated) | 61.1% (active) | 48.8
O=C(CCc1ccccc1)Nc1nnc(-c2ccc(Cl)s2)o1 | 10% (inactive) | 26.7
CC(=O)N1CCN(c2cc3c(cc2F)c(=O)c(C(=O)O)cn3C2CC2)CC1 | 97.5% (active) | 97.7
CC(C)OC(=O)CSc1nnc(-c2ccc(Cl)cc2Cl)o1 | 73% (active) | 86.2
CCOC(=O)c1cc(-c2csc(COc3ccc(Cl)cc3)n2)on1 | 100% (active) | 99.5
CC(=O)Nc1nc2ccccc2n1Cc1ccccc1 | 81.5% (active) | 85.5
CCN(CC)c1ccc(NC(=S)NCc2ccc(Cl)cc2)cc1 | 72.5% (active) | 88.7
COC(=O)CSc1ncnc2c1sc1nc3c(cc12)COC(C)(C)C3 | 48.1% (active) | -1.03
Cc1ccc(C)c(-c2nnc(NC(=O)C3=COCCO3)o2)c1 | -4.83% (inactive) | -2.72
CC1CCCN(c2ccc([N+](=O)[O-])s2)C1 (configuration not stated) | 97.6% (active) | 99.3
CCOC(=O)N1CCN(C(=O)CSc2nnc(-c3cc(OC)cc(OC)c3)o2)CC1 | 24.7% (inactive) | 11.7
c1ccc(OCc2nn3c(-c4n[nH]c5c4CCC5)nnc3s2)cc1 | 99.1% (active) | 99.6
Cc1cccc(N2CCN(c3ncnc4sc5c(c34)CCCC5)CC2)n1 | 7.93% (inactive) | -17.2
O=C(Nc1ccccc1Br)c1ccc([N+](=O)[O-])o1 | 64% (active) | 42.2
CC1CC(C)CN(C(=O)c2ccc(CNc3c(N4CCCC4)c(=O)c3=O)cc2)C1 (configuration not stated) | 97.5% (active) | 90
CC(=O)Oc1cccc2ccc(C=Cc3ccc(F)cc3)nc12 | 86.6% (active) | 89.9
CN(Cc1nc2ccccc2c(=O)[nH]1)Cc1nc2ccsc2c(=O)[nH]1 | 97.2% (active) | 96.7

Reference: PubChem BioAssay AID1259417 (TB Discovery Research, Infectious Disease Research Institute, 2018)
